Source: PubChem BioAssay (NCI)
“And” between values parts separate entries of the source, which are not always exact repeats. Equal values may be shown once. Compounds without any hit were thinned out: in the full panel of roughly 79,000, 15% have a hit. Unmarked numbers belong to inactive results. The source made the active and inactive calls. Rule as the data show it: active = growth inhibition above about 70%; inactive = the rest. Where a SMILES comes first, the peptide text is derived from it. [ ]: non-standard residue; d: D form. The star is where a group is joined. ξ: configuration not given here. ξNMe2Val = CC(C)C(C(=O)*)N(C)C; NMeV = CN[CH](C(=O)O)C(C)C; NHBn = c1ccc(CN*)cc1

Experiments:
[1] = NCI Yeast Anticancer Drug Screen. Data for the rad50 strain (AID 155);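 also: 0% = growth of vehicle-only cultures of the same strain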; conditions: S. cerevisiae rad50 strain growth inhibition; at 50.0 µM; hits give high values
In short: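 Yeast carrying a defined DNA repair defect were exposed to test compounds, and growth was compared with vehicle-treated controls to give percent inhibition.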

[2] = NCI Yeast Anticancer Drug Screen. Data for the mec2-1 strain (AID 157); conditions: S. cerevisiae mec2-1 strain, at 50.0 µM, hits give high values
In short: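 Using mec2-1 yeast: add compound, measure growth, express inhibition versus vehicle-treated cultures.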

[3] = NCI Yeast Anticancer Drug Screen. Data for the sgs1 mgt1 strain (AID 161);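 also: 0% = growth of cultures given vehicle only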; conditions: S. cerevisiae sgs1 mgt1 strain, at 50.0 µM, hits give high values
In short: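 Growth of a repair-deficient yeast mutant was monitored after compound treatment and expressed as inhibition relative to vehicle-treated cultures.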

[4] = NCI Yeast Anticancer Drug Screen. Data for the cln2 rad14 strain (AID 165);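 also: 0% = growth equal to vehicle treated cultures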; conditions: S. cerevisiae cln2 rad14 strain, at 50.0 µM, hits give high values
In short: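 Yeast strain cln2 rad14, bearing defects in cell cycle control and DNA repair, serves as the test system; values reflect growth inhibition compared with vehicle.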

[5] = NCI Yeast Anticancer Drug Screen. Data for the bub3 strain (AID 167); conditions: S. cerevisiae bub3 mutant strain, at 50.0 µM, hits give high values
In short: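 Compounds were applied to a genetically altered yeast strain carrying a cell-cycle control defect. Growth inhibition was scored against vehicle-treated controls.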

[6] = NCI Yeast Anticancer Drug Screen. Data for the mlh1 rad18 strain (AID 175); conditions: S. cerevisiae mlh1 rad18 strain growth inhibition; at 50.0 µM; hits give high values
In short: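 Steps: expose repair-defective yeast to compound; measure growth; express inhibition against vehicle-treated controls.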

| Compound | growth inhibition [1] | growth inhibition [2] | growth inhibition [3] | growth inhibition [4] | growth inhibition [5] | growth inhibition [6] |
| --- | --- | --- | --- | --- | --- | --- |
| O=[N+]([O-])c1ccc(OCc2ccc(COc3ccc(S(=O)(=O)F)cc3)cc2)c(Cl)c1 | -0.6% | -8.15% | -2.3% | -6.35% | -7.6% | -7.5% |
| CC1N=NNN1C (stereo not given) | -1.8% | -9.7% | -2.3% | -5.9% | 8.75% | -8.65% |
| CN1CCN(C)C(N2CCOCC2)C(C)(C)C1 (stereo not given) | 15.4% | -4.2% | -8.15% | -9.45% | 0.85% | 2.85% |
| Nc1nc(N)c2cnnn2n1 | 18.1% | -13.2% | 17.3% | 11.9% | 4.05% | 20.8% |
| CCOC(CNC(=O)c1ccc(S(=O)(=O)F)cc1)OCC | -4.4% | 27.6% | 22.1% | -5.9% | 42.8% | 26.4% |
| CSc1nsc(-c2ccccc2)[s+]1 | 13% | -11.6% | 2.95% | -74.5% | -9.2% | 18% |
| [Br][Co][Br].[NH-]CC[NH-].[NH-]CC[NH-] | 28.4% | 15.6% | 18.4% | -6.95% | 22.9% | 17.8% |
| O=C(CCN1CC2CCC(CC2)C1)c1cccs1 | -15.8% | -21.9% | -16.4% | -13.9% | -45.8% | -28.8% |
| CC(C)C(NC(=O)C(C(C)C)N(C)C)C(=O)N(C)C(C(=O)N1CCCC1C(=O)N1CCCC1C(=O)NCc1ccccc1)C(C)C (stereo not given) (ξNMe2Val-V[NMeV]PP-NHBn; configuration not given here) | -18.3% | -17.7% | -22.9% | 12% | 3.55% | -47% |
| N.N.N.N.N#N.N#N.[Cl-].[Os+6] | -25.4% | -24.1% | -34.6% | -7.95% | -35.4% | -39% |
| CCCCCCCCCCCCCCC(=O)[O][Hg][c]1ccccc1 | 99.2% (active) | 98.9% (active) | 99.5% (active) | 99% (active) | 99.2% (active) | 99.1% (active) |
| CC(C)CCC(=O)c1ccoc1 | -2.45% | -9.95% | -1.55% | 3.65% | 5.45% | -28.6% |
| C1CC[N-]CC1.C1CC[N-]CC1.[Cl][Pd][Cl] | 1.25% | 8.8% | 13% | -23.6% | 10.8% | 15.4% |
| N#CC(C#N)=Cc1cccc(C=C(C#N)C#N)c1 | -0.55% | -3.65% | 12.9% | 8.3% | 0.65% | -24.6% |
| CC(C)C(NC(=O)CCl)C(=O)O (stereo not given) | -9.2% | -0.2% | 5.75% | -11.4% | -2.55% | 0.3% |
| NC(N)=NOCC[C@@H](N)C(=O)O | -0.5% | -3.7% | 8.85% | 20.2% | 1.4% | 11.7% |
| [Co+2].[Co+2].[O-]CCCN=Cc1ccccc1[O-].[O-]CCCN=Cc1ccccc1[O-] | 53.5% | 46% | 60.8% | -5.1% | 30.6% | 58.1% |
| CN(C)CCCCCCN(C)C | -8.85% | 3.9% | -12.5% | -9.8% | 6.9% | -4.75% |
| ClCc1ccco1 | 0.35% | 2.4% | 10.6% | -11.4% | 23.6% | 36.2% |
| c1cnc[c]([Hg][c]2cccnc2)c1 | 40.1% | 56.5% | 37.2% | 73.5% (active) | 88.8% (active) | 53.4% |
| O=[N+]([O-])C(CO)C(CO)[N+](=O)[O-] (stereo not given) | -5.95% | -12.4% | -1% | -20.8% | -13% | -17.6% |
| C/C=C1\CN2CC[C@H]1C[C@H]2[C@H](O)c1ccnc2ccc(NCCO)cc12 | 11.6% | 7.8% | 5.95% | 22.7% | -1.65% | 36.9% |
| O=C1CCP(c2ccccc2)(c2ccccc2)(c2ccccc2)O1 | 34.9% | 11.8% | 23.1% | 25.7% | 14.3% | 7% |

| Compound | growth inhibition [1] | growth inhibition [2] | growth inhibition [3] | growth inhibition [4] | growth inhibition [5] | growth inhibition [6] |
| --- | --- | --- | --- | --- | --- | --- |
| C[n+]1ccccc1-c1ccc[n+](CCCC[n+]2cccc(-c3cccc[n+]3C)c2)c1 | -8.5% | -1.8% | -7.5% | -25.6% | -8.65% | 20% |
| O=C(CC([Se]c1ccccc1)c1ccccc1)c1ccccc1 (stereo not given) | 98% (active) | 88.8% (active) | 95.7% (active) | 89.4% (active) | 93.7% (active) | 98% (active) |
| CC(=O)OC1CCC2C3CCC4CC5(CCC4(C)C3CCC12C)CO5 (stereo not given) | -2.45% | -10.7% | -26.2% | 1.2% | 1.75% | 1.2% |
| C=C(C)C1(CC(C)C)C(=O)NC(=O)NC1=O | 7.4% and 2.9% | 6.4% and 0.4% | -7.55% and 1.75% | 2.3% and -2.6% | -14.8% and 8.15% | -5.9% and -4.3% |
| CC1=CC(C)C/C=C/C2C3OC3(C)C(C)C3C(Cc4c[nH]c5ccccc45)NC(=O)C23C(=O)C=CC(=O)C1O (stereo not given) | 88.4% (active) | 92.5% (active) | 92.6% (active) | 91% (active) | 91.3% (active) | 92.1% (active) |
| CCOC(=O)C(Br)C(C)C (stereo not given) | 24.1% | 12% | 16.1% | 24.6% | 7.6% | 10.5% |
| O=C1SCCC1NP(=O)(Oc1ccccc1)Oc1ccccc1 (stereo not given) | 5.35% | 23.1% | -1.35% | -10.9% | 9.25% | 21.9% |
| CCOS(=O)(=O)OCC | 1.2% | -12.1% | 4.25% | -0.45% | -10.8% | 14.2% |
| C[N+](C)(C)NP(=O)(N[N+](C)(C)C)Oc1ccccc1 | 28.4% | 15.2% | -10.7% | 20.8% | 1.05% | 28.1% |
| COc1ccc(C=O)cc1 | 41.5% | -10.2% | -7.5% | -21.2% | 0.8% | 21.5% |
| CCCCCCOC(=O)c1ccccc1C(=O)OCCCCCC | -13.2% | -1.75% | -27.9% | -12.5% | -45.2% | -2.8% |
| NC(=S)N=C(N)N | 11.8% | -3.55% | -6.25% | -10.4% | 8.4% | 9.85% |
| C1N2CN3CN1CN(C2)C3.[Cu+2] | -15.4% | -9.85% | -14.7% | -8.5% | -15% | -6.9% |
| C1=[N+]2CCCC2Cc2ccc3ccccc3c21 (stereo not given) | -17.8% | -6.1% | -4.15% | -16.4% | -4.6% | -8.85% |
| CCn1nnnc1N | 3.35% | 15.9% | 11.1% | 16.4% | 17.8% | 14% |
| CC1(C)N=C(N)N=C(N)N1c1ccc(CCCCc2ccc(S(=O)(=O)F)c(Cl)c2)c(Cl)c1 | 99.2% (active) | 99.5% (active) | 99.4% (active) | 99.2% (active) | 99.3% (active) | 99.3% (active) |
| NNC(=S)S | 27.9% and -11.3% and -7.8% | 26.1% and -14.6% and -8.5% | 6.1% and -1.65% and -21.6% | 22.2% and -24.2% and -21.7% | 26.2% and 9.35% and -27% | 5.3% and -2.15% and -45.4% |
| C=C(C)[C@H]1CN[C@H](C(=O)O)[C@H]1CC(=O)O | -5.6% | -5% | -6.15% | -19.9% | -6.5% | 5.05% |
| O=S(=O)(O)O.[W] | 27.2% | -7.55% | 14.3% | -5.65% | 18% | -8.95% |
| CCCCCCC1C(=O)NC(=O)NC1=O | -4.25% | -15.1% | -8% | -7.75% | 2.6% | -12.3% |
| O=P(O)(OCCc1ccccc1)Oc1ccccc1O | -6.05% | -4.55% | -20.7% | -1.15% | -10.7% | 13.6% |
| c1cc[c]([Ge]([c]2ccccc2)[c]2ccccc2)cc1.c1cc[c]([Ge]([c]2ccccc2)[c]2ccccc2)cc1 | 7.75% | 1.45% | -1.7% | -4% | 4.8% | -3.65% |
